Consider 37 compounds from PubChem BioAssay (EPA / NIEHS).

One may read the AC50 as the concentration giving half of the maximal activity seen.

Each structure is given as a SMILES string. Several values for one entry are separate records, joined by “and”; a condition that tells them apart may be missing. Equal entries are not always repeated. More than one record can exist for a structure, and the calls need not agree. Activity calls are given as the source filed them. The calls were made as follows: active = hit-call score of the fitted dose curve at least 0.9, where 1 is the maximum; inactive = score below 0.9.

Read-out in the test: C-C motif chemokine 2 (Homo sapiens) (UniProt P13500)
Nature of the test: BSK_KF3CT_MCP1: BioMAP Diversity Plus: KF3CT Assay for Monocyte Chemoattractant Protein 1 (MCP1/CCL2) Biomarker Activity (AID 2283073). The settings on record: primary human keratinocytes with fibroblasts; actives raise or lower the signal. The procedure: BSK_KF3CT is a cell-based, multiplexed-readout assay that uses keratinocytes and foreskin fibroblasts, a human skin primary cell co-culture, with measurements taken at 24 hours after chemical dosing in a 96-well plate.BSK_KF3CT_MCP1 is an assay component measured in the BSK_KF3CT assay. It measures MCP-1 antibody related to regulation of gene expression using ELISA technology.Data from the assay component BSK_KF3CT_MCP1 was analyzed into 1 assay endpoint. This assay endpoint, BSK_KF3CT_MCP1, was analyzed with bidirectional fitting relative to DMSO as the negative control and baseline of activity. Using a type of binding reporter, gain or loss-of-signal activity can be used to understand changes in the signaling as they relate to the gene CCL2. Furthermore, this assay endpoint can be referred to as a primary readout, because this assay has produced multiple assay endpoints where this one serves a signaling function. To generalize the intended target to other relatable targets, this assay endpoint is annotated to the cytokine intended target family, where the subfamily is chemotactic factor.
The levels of cell surface (or secreted, indicated by the prefix "s") biomarker endpoints were measured by ELISA. Overt cytotoxicity to cells in confluent adherent cultures (all systems other than the BT system) was assessed by measuring total protein levels using sulforhodamine B (SRB) staining in parallel cultures at the time of biomarker measurements, indicated as SRB endpoints. For proliferation assays for adherent cell types, individual cell types are cultured at sub-confluence and relative cell numbers quantified by SRB staining at time points optimized for each system (48 h: 3C and CASM3C systems; 72 h: BT and HDF3CGF systems; 96 h: SAg system). SRB was performed by staining cells with 0.1% SRB after fixation with 10% TCA and reading wells at 560 nm.Viability and proliferation of PBMC (T cells) was quantified by Alamar Blue reduction for the SAg and BT systems. For PBMC viability (referred to as PBMC Cytotoxicity within the assay endpoint names), cells were plated (75,000/well in a 96-well plate) and then chemical samples added for 1 h before addition of activators, SEB and TSST-1 (20 ng/mL final concentration each). Cells were incubated for 90 h. Then, Alamar Blue (20 uL/well) (Invitrogen, Cat DAL1100) was added for 6 h, and the plates were read with a fluorescence microplate reader at 546/580 nm (excitation/emission). For PBMC proliferation, cells were plated and activated as above but incubated for only 16 h prior to addition of Alamar Blue. Plates were read after 6 h.
For the compound `CCCC[N+](CCCC)(CCCC)CCCC`, the outcome was inactive.
Turning to `CCc1cc(C)cc(CC)c1-c1c(OC(=O)C(C)(C)C)n2n(c1=O)CCOCC2`, the outcome was inactive.
Still for that read-out and setting: to `Nc1ccc(-c2ccc(N)c(N)c2)cc1N` belongs “inactive”; to `CCCCCCCCCCCC#N`, “inactive”.
As to `O=C(O)CCCc1ccc(N(CCCl)CCCl)cc1`, the outcome was inactive and the AC50 was 30 µM (active).
As to `COC(C)(C)CCC[C@H](C)C/C=C/C(C)=C/C(=O)OC(C)C`, the outcome was inactive.
For `O=C(CCl)c1ccccc1`, the AC50 was 32 µM (active).
In the case of `COCC(=O)N(c1c(C)cccc1C)N1CCOC1=O`, the result was inactive.
Same read-out and setting: to `C=CCN(CC=C)C(=O)C(Cl)Cl` belongs “inactive”.
For `CC(C)(c1cc(Cl)c(O)c(Cl)c1)c1cc(Cl)c(O)c(Cl)c1`, the AC50 is 10 µM (active).
The same measure, in the same setting: to `O=[N+]([O-])C=Cc1ccccc1` belongs 20 µM (active).
The same measure, in the same setting: the value for `Oc1ccc(C2(c3ccc(O)cc3)c3ccccc3-c3ccccc32)cc1` was 5.75 µM (active) and 6.7 µM (active).
Still for that read-out and setting: to `O=C1C=CC(=O)C=C1` belongs 27.7 µM (active) and 16.1 µM (active).
In the case of `O=S(=O)(c1ccccc1)c1ccccc1`, the result was inactive.
On the same count and under the same terms, to `CC(C)(C)C(=O)CCl` belongs “inactive”; to `Oc1cc(Cl)ccc1Cl`, “inactive”.
As to `O=[N+]([O-])O`, the outcome was inactive.
`O=c1c2ccccc2c(=O)c2c1cc(Cl)c1[nH]c3c([nH]c12)c(Cl)cc1c(=O)c2ccccc2c(=O)c13`: the outcome was inactive.
In the case of `[Cd+2].[Cl-].[Cl-]`, the AC50 was 20 µM (active) and 14.1 µM (active).
As for `CC1(C)[C@H](C(=O)O[C@H](C#N)c2cccc(Oc3ccccc3)c2)[C@@H]1C=C(Br)Br`, the outcome was inactive.
On the same count and under the same terms, the value for `O=[N+]([O-])c1ccc(Cl)cc1` was “inactive”.
Take `CC(C)COP(=O)(OCC(C)C)OCC(C)C`: the outcome was inactive.
Same read-out and setting: the value for `CNC(=O)Oc1cc(C)c(SC)c(C)c1` was “inactive”.
Take `Cc1ccc(OP(=O)(Oc2ccc(C)cc2)Oc2ccc(C)cc2)cc1` (tested in a mixture with another compound): the outcome was inactive.
The same measure, in the same setting: the value for `O=c1[nH]c(Cl)c(Cl)cc1Cl` was “inactive”.
`CCC(C)c1cc([N+](=O)[O-])cc([N+](=O)[O-])c1OC(=O)C=C(C)C` (stereo not drawn): the AC50 was 36.7 µM (active).
With `O=P1(NCCCl)OCCCN1CCCl` (stereo not drawn), the outcome was inactive.
Still for that read-out and setting: the value for `C=CC(=O)OCC(CC)CCCC` (stereo not drawn) was “inactive”; that for `Clc1ccc(-c2ccccc2)cc1` was “inactive”; that for `CC(C)CCCCCCCOC(=O)c1ccccc1C(=O)OCCCCCCCC(C)C` was “inactive”.
As for `CC(C)CCCCCCCOP(=O)(Oc1ccccc1)Oc1ccccc1`, the AC50 was 31.4 µM (active).
With `CCCOC(=O)c1ccccc1C(=O)OCCC`, the result was inactive.
Turning to `CC(=O)/C=C/c1ccccc1`, the result was inactive.
Same read-out and setting: to `CC(C)(C)C(O)C(Oc1ccc(-c2ccccc2)cc1)n1cncn1` (stereo not drawn) belongs “inactive”.
For the compound `c1ccc(Nc2ccc3ccccc3c2)cc1`, the AC50 was 30.9 µM (active).
On to `O=C1C(Cl)=C(Cl)C(=O)C(Cl)=C1Cl`, for which the half-maximal activity concentration (AC50) was 10.1 µM (active).
Take `N#CCCCCC#N`: the outcome was inactive.
